SKKanGAS inh: SKKanGAS growth inhibition; S. pyogenes SKKanGAS, kanamycin growth, BacTiter-Glo, 6 h; hit rate 1.3% among 300,000; inhibition, % at 7.5 µM;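 active means mean replicate score, as percent of positive control median, at least 50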;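 further: strain carries kanamycin resistance gene driven by streptokinase promoter and grows in 40 µg/ml kanamycin; loss of luminescence reflects streptokinase promoter inhibition or plain growth inhibition; 0% = median of DMSO wells and 100% = positive control at its reference dose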
tim23-1 inh: tim23-1 yeast growth inhibition; S. cerevisiae tim23-1 growth, BacTiter-Glo luminescence, 24 h; inhibition, % at 20 µM; hit rate 1.3% among 330,000; AID 463212;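 active means growth inhibition of the mutant yeast at or above 50%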;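 further: temperature-sensitive mutant grown at 25 °C; plate controls were DMSO-treated mutant yeast for no effect and medium wells lacking yeast for full effect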
tim10-1 inh: growth inhibitors of tim10-1 mutant yeast | S. cerevisiae tim10-1 ts strain growth, BacTiter-Glo, 24 h | inhibition, % at 20 µM | hit rate 2.2% among 330,000;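 active means inhibition of at least 40%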;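 further: mutant grown at 25 °C; 0% = DMSO wells with yeast and 100% = wells holding no yeast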
PfHsp90 yeast 2: growth inhibition of yeast expressing Plasmodium Hsp90; AID 504621; hit rate 0.32% among 310,000; S. cerevisiae expressing PfHsp90, BacTiter-Glo ATP, 48 h; yeast lacking PDR1 and PDR3 efflux regulators; inhibition, % at 9.4 µM;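 active means every replicate shows inhibition above about 80%, whatever the replicate mean, limit read from the data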;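 further: 0% = DMSO neutral controls and 100% = 20 µM radicicol positive controls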
ATG4B inhibitor: ATG4B (human) cysteine protease inhibition; ATG4B cleavage of LC3-PLA2, NBD-HPC fluorescence, 1 h; Q9Y4P1; hit rate 0.51% among 340,000; inhibition, % at 8.33 µM; in the data active means inhibition above about 40%
Target sequence (Q9Y4P1 whole entry, looked up): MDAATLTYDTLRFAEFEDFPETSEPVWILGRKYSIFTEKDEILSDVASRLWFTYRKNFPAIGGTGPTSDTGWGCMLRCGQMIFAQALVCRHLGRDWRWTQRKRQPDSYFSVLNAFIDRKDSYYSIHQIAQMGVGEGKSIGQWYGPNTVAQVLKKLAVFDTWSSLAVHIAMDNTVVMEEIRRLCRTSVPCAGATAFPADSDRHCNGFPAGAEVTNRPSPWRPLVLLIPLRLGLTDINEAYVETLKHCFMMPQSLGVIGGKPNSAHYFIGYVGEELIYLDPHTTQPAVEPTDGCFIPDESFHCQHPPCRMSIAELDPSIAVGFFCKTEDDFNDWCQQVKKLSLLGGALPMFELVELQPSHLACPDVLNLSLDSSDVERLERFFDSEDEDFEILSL
TIM10 inh: growth inhibitors of TIM10 yeast strain; S. cerevisiae TIM10 strain growth, BacTiter-Glo luminescence, 24 h; inhibition, % at 10 µM; hit rate 1.4% among 330,000;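 active means inhibition of 40% or more at the single tested concentration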;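 further: wild-type TIM10 isogenic control strain grown at permissive 25 °C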
Numbers without * were called inactive; · = no result given. In the library only some 4.7% were active in any assay of this set; here they are far more common.

SMILES	SKKanGAS inh	tim23-1 inh	tim10-1 inh	PfHsp90 yeast 2	ATG4B inhibitor	TIM10 inh
Cc1ccc(C)c(C(=O)COC(=O)c2cc(Cl)nc3ccccc23)c1	54*	16	34	-32	16	3
CC1=C(C(=O)OCc2ccccc2)C(/C=C/c2ccccc2)NC(=S)N1 (stereo not given)	19	36	-4	85*	27	35
CC(C)Sc1cc(N2CCCC2)nc(-c2ccc(F)cc2)n1	76*	12	-4	-3	-3	-6
COc1ccc(Cc2[nH]n3c(=O)c(Cl)c(C)nc3c2-c2ccccc2)cc1	122*	7	-12	9	16	-4
CCOc1ccc(C(=O)NC(=S)Nc2cccc(NC(=O)c3ccco3)c2)cc1[N+](=O)[O-]	65*	0	0	-42	20	-8
COc1cc(C)c(Cc2cnc(N)nc2N)cc1OC	52*	·	·	·	·	·
C=CCn1c(COc2ccccc2)nnc1SCC(=O)N/N=C/c1cc(Cl)ccc1O	63*	22	12	0	9	11
COc1cc(/C=N/Nc2ccccn2)ccc1O	-1	-12	-6	-33	31	10
CCCCC(=O)NC(c1ccc(Cl)cc1Cl)c1ccc2cccnc2c1O (stereo not given)	92*	-4	2	-78	-1	-65
O=C(COC(=O)c1cccc(F)c1)Nc1cccnc1Cl	·	1	4	-7	3	-17
COc1cc([N+](=O)[O-])ccc1NC(=S)NC(=O)CC(C)(C)C	-3	-15	-4	6	-8	-7
CCOc1ccccc1NC(=O)C(NCC1CCCCC1)c1ccccc1 (stereo not given)	55*	41	11	-5	-11	17
COc1ccc(CC(=O)OC2CCCN(C)C2)cc1 (stereo not given)	-9	-7	-4	8	-5	14
COCCCNC(=O)Cn1cnc2c(OCc3ccccc3)ncnc21	·	-11	-13	1	2	-2
CCC1CCCCN1C(=S)NC(=O)c1cccs1 (stereo not given)	21	31	28	-1	-10	12
Cc1cccc(OCC(=O)OC(C)C(=O)Nc2ccc(S(=O)(=O)N3CCCCC3)cc2)c1 (stereo not given)	-4	21	30	·	-9	17
O=C1C=C(N2CCCCC2)c2ccccc2C1=O	82*	12	21	·	14	36
CCc1ccc(NC(=O)c2ccc(F)c(S(=O)(=O)NCC3COc4ccccc4O3)c2)cc1 (stereo not given)	50*	16	25	-8	-8	36
Nc1ccc(Br)c2cccnc12	17	-7	24	·	1	15
N#CCSc1nc2c(cc1C#N)CCCCCC2	·	28	28	-4	-8	-23
CCN1CCN(C(c2cccnc2)c2c(NC(=O)c3ccco3)sc(C)c2C)CC1 (stereo not given)	·	15	8	-4	-6	-3
Cc1noc(C)c1S(=O)(=O)NC1CCCc2ccccc21 (stereo not given)	20	0	25	-15	1	14
Cc1cc(/C=C2\SC(=Nc3ccc(F)cc3)NC2=O)c(C)n1-c1ccc(S(N)(=O)=O)cc1	61*	18	7	-12	0	-8
Nc1ncnc(N)c1N=Nc1ccccc1	-2	-36	-33	-12	5	-4
CC(C)C1Cc2c(sc3[nH]c(=S)n(Cc4ccccc4)c(=O)c23)CO1 (stereo not given)	82*	0	31	-32	8	15
O=C(COC(=O)c1cc[n+]([O-])cc1)Nc1ccc([N+](=O)[O-])cc1C(F)(F)F	·	13	5	14	-1	7
C=CCn1c(N2C(=O)CC(Cc3ccccc3)C2=O)nc2ccccc21 (stereo not given)	64*	11	24	-12	10	4
O=[N+]([O-])c1ccc(O)c(-c2nc(-c3ccccc3)c(-c3cccs3)[nH]2)c1	102*	30	28	·	-2	26
Cc1nn(C)c(Cl)c1S(=O)(=O)N[C@@H](c1ccccc1)[C@]1(C)C[C@H]1[C@@H](C)C(=O)Nc1ccc2ccccc2c1	·	18	10	-19	-19	10

High-throughput results from PubChem.
